Measured values reported in the supplement of paper PMC3545927.
This is one part of the list. How many sequences the whole screen found active is unknown.

B1: HC1880 (peptide)
chain: CATTCCSGSWAGNASASA
B2: HC2322 (peptide)
chain: CAQVPCHRPSAGNASASA
B3: FS-1218 (peptide)
chain: CAKKKRRKRKAGNASASA
B4: FS-673 (peptide)
chain: CAKKKRKKRKAGNASASA
B5: FS-2866 (peptide)
chain: CAKKKRKFSKAGNASASA
B6: FS-2541 (peptide)
chain: CAKKKRAACKAGNASASA
B7: FS-1223 (peptide)
chain: CAKRKRSKRKAGNASASA
B8: FS-2122 (peptide)
chain: CAKKKRVVPKAGNASASA
B9: FS-1222 (peptide)
chain: CAKNMRRKRKAGNASASA
B10: FS-245 (peptide)
chain: CAGRSHSKRKAGNASASA
B11: HC631 (peptide)
chain: CALGALTGTYAGNASASA
B12: HC1451 (peptide)
chain: CAVFPDLGVRAGNASASA
B13: HC1456 (peptide)
chain: CAEKMALYDVAGNASASA
B14: FS-2362 (peptide)
chain: CARQNRSRSIAGNASASA
B15: FS-3127 (peptide)
chain: CARVTRSLDVAGNASASA
B16: FS-1698 (peptide)
chain: CARERRWQDVAGNASASA
B17: FS-3049 (peptide)
chain: CARRKKILDVAGNASASA
B18: FS-3039 (peptide)
chain: CARQMRSVDVAGNASASA
B19: HC2084 (peptide)
chain: CAVVCCSMSIAGNASASA
B20: FS-2274 (peptide)
chain: CARKWRSWKVAGNASASA
B21: FS-2400 (peptide)
chain: CARQMRSASIAGNASASA
B22: HC1649 (peptide)
chain: CAGGDIYHSVAGNASASA
B23: HC2497 (peptide)
chain: CASSPCSAHLAGNASASA
B24: HC1245 (peptide)
chain: CAAVLTSMLTAGNASASA
B25: FS-2857 (peptide)
chain: CAVSRRSRGIAGNASASA
B26: FS-912 (peptide)
chain: CANWQRARRFAGNASASA
B27: FS-1108 (peptide)
chain: CAAAARARRFAGNASASA
B28: FS-1436 (peptide)
chain: CAVSRRARRFAGNASASA
B29: FS-2114 (peptide)
chain: CAVSKRHVRIAGNASASA
B30: FS-1143 (peptide)
chain: CANFHKARRFAGNASASA
B31: FS-2185 (peptide)
chain: CARSNRQLGIAGNASASA
B32: HC1037 (peptide)
chain: CANWQKLETFAGNASASA
B33: NE2 (peptide)
chain: CAAAAAAAAAAGNASASA
B34: HC1074 (peptide)
chain: CATAFVGAGLAGNASASA
B35: HC1224 (peptide)
chain: CAGVRLHRFAAGNASASA
B36: HC1395 (peptide)
chain: CAQKKVTFDRAGNASASA
B37: HC982 (peptide)
chain: CAKYIMTCMSAGNASASA
B38: HC689 (peptide)
chain: CAGEVQIVSTAGNASASA
B39: HC315 (peptide)
chain: CAYPGHITGHAGNASASA
B40: HC1283 (peptide)
chain: CAESENKVVIAGNASASA
B41: FS-1028 (peptide)
chain: CALPIRRKRSAGNASASA
B42: FS-1172 (peptide)
chain: CATLERRKRSAGNASASA
B43: FS-911 (peptide)
chain: CAMEVLRKRSAGNASASA
B44: FS-118 (peptide)
chain: CACCCRRKRSAGNASASA
B45: FS-998 (peptide)
chain: CAGKELRKRSAGNASASA
B46: FS-1313 (peptide)
chain: CACQCRFFRSAGNASASA

Biological target: furin, P09958
Assay: furin cleavage Z-score vs untreated control; higher = more cleavage, active = 3.5 or more, inactive = 1 or less, 8 variable residues between constant flanks
Procedure, shortened: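 Peptides 8 residues long, fused to a cDNA oligonucleotide, were fixed to magnetic beads by the N-terminus and exposed to purified furin. The 0.01 ml reactions contained 50 mM HEPES pH 7.5 with CaCl2 and NaCl at 1:10 enzyme:substrate and ran 7.5, 15 or 30 min. For the cleavage Z-score, log counts of sequenced released DNA were compared with furin-free reactions, lowess-adjusted and scaled by median absolute deviation.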

Chain of furin, P09958 (P09958 whole entry): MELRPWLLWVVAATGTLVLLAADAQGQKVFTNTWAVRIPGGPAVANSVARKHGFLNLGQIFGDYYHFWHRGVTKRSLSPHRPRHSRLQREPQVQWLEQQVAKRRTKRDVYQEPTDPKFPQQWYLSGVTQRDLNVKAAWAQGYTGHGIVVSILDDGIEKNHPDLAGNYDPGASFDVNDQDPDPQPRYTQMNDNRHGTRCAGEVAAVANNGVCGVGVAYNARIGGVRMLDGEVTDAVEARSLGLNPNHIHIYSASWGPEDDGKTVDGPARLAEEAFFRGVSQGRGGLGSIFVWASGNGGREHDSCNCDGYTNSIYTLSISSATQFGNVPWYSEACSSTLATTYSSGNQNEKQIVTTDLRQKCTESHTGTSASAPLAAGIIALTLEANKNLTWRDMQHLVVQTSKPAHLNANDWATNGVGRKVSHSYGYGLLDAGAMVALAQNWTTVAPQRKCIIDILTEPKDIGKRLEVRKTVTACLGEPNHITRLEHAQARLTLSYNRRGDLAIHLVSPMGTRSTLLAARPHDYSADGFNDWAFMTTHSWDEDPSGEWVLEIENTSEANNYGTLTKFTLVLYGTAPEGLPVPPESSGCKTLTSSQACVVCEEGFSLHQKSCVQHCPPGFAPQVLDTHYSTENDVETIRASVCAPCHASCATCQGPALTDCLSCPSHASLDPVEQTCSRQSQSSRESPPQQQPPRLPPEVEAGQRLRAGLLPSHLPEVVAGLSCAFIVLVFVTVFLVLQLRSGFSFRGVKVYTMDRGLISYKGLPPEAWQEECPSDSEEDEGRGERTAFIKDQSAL

| Sequence | furin cleavage Z-score (7.5 min) | furin cleavage Z-score (15 min) | furin cleavage Z-score (30 min) |
| --- | --- | --- | --- |
| B1 | -0.863 (inactive) | -1.92 (inactive) | -0.734 (inactive) |
| B2 | 0.276 (inactive) | 1.25 | 1.48 |
| B3 | 5.44 (active) | 7 (active) | 6.09 (active) |
| B4 | 4.92 (active) | 5.01 (active) | 5.6 (active) |
| B5 | -0.0204 (inactive) | -0.905 (inactive) | -0.0235 (inactive) |
| B6 | 0.497 (inactive) | -0.617 (inactive) | 1.88 |
| B7 | 10.8 (active) | 10.5 (active) | 8.25 (active) |
| B8 | -1.74 (inactive) | -0.376 (inactive) | -0.937 (inactive) |
| B9 | 9.63 (active) | 9.29 (active) | 7.84 (active) |
| B10 | 1.44 | 0.295 (inactive) | 1.58 |
| B11 | -0.145 (inactive) | 0.814 (inactive) | 0.51 (inactive) |
| B12 | -2.35 (inactive) | -0.19 (inactive) | 0.302 (inactive) |
| B13 | 0.218 (inactive) | -0.51 (inactive) | 0.171 (inactive) |
| B14 | -0.846 (inactive) | 0.141 (inactive) | -0.0686 (inactive) |
| B15 | 5.89 (active) | 8.68 (active) | 7.6 (active) |
| B16 | -0.457 (inactive) | 0.122 (inactive) | 1.79 |
| B17 | 0.884 (inactive) | 0.207 (inactive) | -1.99 (inactive) |
| B18 | 2.09 | 3.9 (active) | 5.69 (active) |
| B19 | -0.331 (inactive) | -1.27 (inactive) | 0.12 (inactive) |
| B20 | 1.07 | 1.35 | 0.0619 (inactive) |
| B21 | 0.584 (inactive) | 2.25 | 4.94 (active) |
| B22 | -1.03 (inactive) | -0.366 (inactive) | -0.802 (inactive) |
| B23 | 0.244 (inactive) | 0.911 (inactive) | 0.262 (inactive) |

| Sequence | furin cleavage Z-score (7.5 min) | furin cleavage Z-score (15 min) | furin cleavage Z-score (30 min) |
| --- | --- | --- | --- |
| B24 | -1.15 (inactive) | 1.56 | 0.027 (inactive) |
| B25 | 1.63 | 3.08 | 4.54 (active) |
| B26 | 3.9 (active) | 4.91 (active) | 5.21 (active) |
| B27 | 2.41 | 5.92 (active) | 6.24 (active) |
| B28 | 10.2 (active) | 11.6 (active) | 10.4 (active) |
| B29 | -0.647 (inactive) | 1.47 | 2.71 |
| B30 | -0.34 (inactive) | -0.616 (inactive) | -0.0235 (inactive) |
| B31 | 0.465 (inactive) | -0.691 (inactive) | 0.216 (inactive) |
| B32 | 0.812 (inactive) | -1.06 (inactive) | 0.807 (inactive) |
| B33 | 2.09 | 0.496 (inactive) | 2.15 |
| B34 | -0.799 (inactive) | -0.776 (inactive) | -1.06 (inactive) |
| B35 | -0.592 (inactive) | -0.925 (inactive) | -0.313 (inactive) |
| B36 | -0.415 (inactive) | -0.119 (inactive) | -0.531 (inactive) |
| B37 | -1.5 (inactive) | -0.454 (inactive) | -2.07 (inactive) |
| B38 | -0.7 (inactive) | 0.651 (inactive) | -0.62 (inactive) |
| B39 | 0.244 (inactive) | -0.868 (inactive) | 0.3 (inactive) |
| B40 | -1.56 (inactive) | -1.01 (inactive) | -1.31 (inactive) |
| B41 | 13 (active) | 13.8 (active) | 9.29 (active) |
| B42 | 11.2 (active) | 9.64 (active) | 8.54 (active) |
| B43 | -0.513 (inactive) | -0.258 (inactive) | 0.754 (inactive) |
| B44 | 7.96 (active) | 7.28 (active) | 6.41 (active) |
| B45 | 6.16 (active) | 6.24 (active) | 6.7 (active) |
| B46 | 0.733 (inactive) | -1.88 (inactive) | -0.461 (inactive) |
